Measured values reported in PubChem BioAssay (EPA / NIEHS).
Where “and” joins values, the source holds several entries; their conditions need not be identical. Equal entries are not always repeated. Calls of active or inactive are those of the source. The calls were made as follows: active = hit-call score of the fitted dose curve at least 0.9, where 1 is the maximum; inactive = score below 0.9.

Columns and labels:
Settings in all cases: mRNA level, 48 h; actives raise or lower the signal
[1] = read-out: Tumor necrosis factor receptor superfamily member 6 (Homo sapiens) (UniProt P25445); assay: LTEA_HepaRG_FAS: Life Technologies and Expression Analysis (LTEA) Assay for Fas cell surface death receptor (FAS) using HepaRG (AID 2283447)
Procedure, shortened: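 Differentiated human HepaRG cells, pre-cultured 48 h, were exposed in duplicate for 48 h to 8-point half-log concentrations (top 100 uM, 0.5% DMSO) in serum-free induction medium; FAS mRNA measured by qRT-PCR, normalized to ACTB/GAPDH/POLR2A, bidirectional fit versus DMSO.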

[2] = read-out: Fatty acid synthase (Homo sapiens) (UniProt P49327); assay: LTEA_HepaRG_FASN: Life Technologies and Expression Analysis (LTEA) Assay for Fatty Acid Synthase (FASN) using HepaRG (AID 2283448)
Procedure, shortened: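 FASN expression changes, up or down relative to 0.5% DMSO, were measured by qRT-PCR in human HepaRG cells after 48 h treatment with chemicals at eight concentrations (half-log steps from 100 uM).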

[3] = read-out: Cyclin D2 (CCND2), CCND2 (gene 894); assay: LTEA_HepaRG_CCND2: Life Technologies and Expression Analysis (LTEA) Assay for Cyclin D2 (CCND2) using HepaRG (AID 2283449);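 also: CCND2 transcript measured by TaqMan qRT-PCR and normalised to three housekeeping genes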
Procedure, shortened: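 Differentiated human HepaRG cells were exposed for 48 h in serum-free induction medium to eight half-log concentrations topping at 100 uM (0.5% DMSO vehicle). CCND2 mRNA was quantified by TaqMan qRT-PCR, normalised to ACTB, GAPDH and POLR2A, and fitted bidirectionally against DMSO.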

[4] = read-out: Cyclin Dependent Kinase Inhibitor 1A (CDKN1A), CDKN1A (gene 1026); assay: LTEA_HepaRG_CDKN1A: Life Technologies and Expression Analysis (LTEA) Assay for Cyclin Dependent Kinase Inhibitor 1A (CDKN1A) using HepaRG (AID 2283450)
Procedure, shortened: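 Differentiated human HepaRG cells, pre-cultured 48 h, were exposed in duplicate for 48 h in serum-free induction medium to eight half-log concentrations up to 100 uM (0.5% DMSO). CDKN1A mRNA was measured by qRT-PCR, normalized to ACTB/GAPDH/POLR2A, bidirectionally fitted versus DMSO.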

[5] = read-out: Cyclin D1 (CCND1), CCND1 (gene 595); assay: LTEA_HepaRG_CCND1: Life Technologies and Expression Analysis (LTEA) Assay for Cyclin D1 (CCND1) using HepaRG (AID 2283451);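 as to AC50: TaqMan qRT-PCR transcript level normalised to ACTB GAPDH and POLR2A housekeeping genes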
Procedure, shortened: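 Differentiated human HepaRG cells in serum-free induction medium were exposed 48 h to eight half-log concentrations up to 100 uM in 0.5% DMSO; mRNA quantified by TaqMan qRT-PCR, normalized to ACTB, GAPDH, POLR2A, fitted bidirectionally versus DMSO.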

[6] = read-out: catalase (CAT), CAT (gene 847); assay: LTEA_HepaRG_CAT: Life Technologies and Expression Analysis (LTEA) Assay for catalase (CAT) using HepaRG (AID 2283452);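 as to AC50: TaqMan qRT-PCR signal normalized to ACTB GAPDH and POLR2A housekeeping genes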
Procedure, shortened: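 Differentiated HepaRG cells in serum-free induction medium were dosed 48 h in duplicate, eight half-log concentrations from 100 uM in 0.5% DMSO. Transcript measured by TaqMan qRT-PCR, normalised to ACTB/GAPDH/POLR2A, fitted bidirectionally against DMSO.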

[7] = read-out: flavin-containing dimethylaniline monooxygenases 3 (FMO3), FMO3 (gene 2328); assay: LTEA_HepaRG_FMO3: Life Technologies and Expression Analysis (LTEA) Assay for flavin-containing dimethylaniline monooxygenases 3 (FMO3) using HepaRG (AID 2283453)
Procedure, shortened: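 Differentiated HepaRG cells in serum-free induction medium, exposed 48 h in duplicate to 8 half-log concentrations up to 100 uM in 0.5% DMSO. FMO3 mRNA by qRT-PCR, normalized to ACTB, GAPDH, POLR2A; bidirectional fit vs DMSO.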

[8] = read-out: CFLAR gene, CFLAR (gene 8837); assay: LTEA_HepaRG_CFLAR: Life Technologies and Expression Analysis (LTEA) Assay for CFLAR gene using HepaRG (AID 2283455)
Procedure, shortened: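 HepaRG cells were plated for 48 h, switched to serum-free induction medium, then exposed in duplicate for 48 h to 8 concentrations (top 100 uM, half-log steps, 0.5% DMSO). CFLAR mRNA was measured by qRT-PCR, normalized to ACTB, GAPDH and POLR2A.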

[9] = read-out: Forkhead box O1 (FOXO1), FOXO1 (gene 2308); assay: LTEA_HepaRG_FOXO1: Life Technologies and Expression Analysis (LTEA) Assay for Forkhead box O1 (FOXO1) using HepaRG (AID 2283456)
Procedure, shortened: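 Differentiated human HepaRG cells in serum-free induction medium were exposed in duplicate for 48 h to eight half-log concentrations (top 100 uM, 0.5% DMSO). FOXO1 mRNA was measured by TaqMan qRT-PCR, normalised to ACTB, GAPDH and POLR2A, and fitted bidirectionally against DMSO.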

[10] = read-out: growth arrest and DNA damage 45 (GADD45A), GADD45A (gene 1647); assay: LTEA_HepaRG_GADD45A: Life Technologies and Expression Analysis (LTEA) Assay for growth arrest and DNA damage 45 (GADD45A) using HepaRG (AID 2283458)
Procedure, shortened: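 Cells plated and cultured 48 h, switched to serum-free induction medium, then dosed for 48 h (100 uM top, half-log dilutions, 0.5% DMSO). RNA was isolated and transcript measured by Fluidigm qRT-PCR.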

[11] = read-out: Forkhead box O3 (FOXO3), FOXO3 (gene 2309); assay: LTEA_HepaRG_FOXO3: Life Technologies and Expression Analysis (LTEA) Assay for Forkhead box O3 (FOXO3) using HepaRG (AID 2283459)
Procedure, shortened: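 Differentiated human HepaRG cells in serum-free induction medium were exposed in duplicate for 48 h to eight half-log concentrations up to 100 uM in 0.5% DMSO. FOXO3 mRNA was quantified by qRT-PCR, normalized to ACTB, GAPDH and POLR2A, with bidirectional fitting versus DMSO.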

[12] = read-out: ABC Transporter (ABCB1), ABCB1 (gene 5243); assay: LTEA_HepaRG_ABCB1: Life Technologies and Expression Analysis (LTEA) Assay for ABC Transporter (ABCB1) using HepaRG (AID 2283460)
Procedure, shortened: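 Differentiated human HepaRG cells, plated 48 h then switched to serum-free induction medium, were exposed in duplicate to eight half-log concentrations up to 100 uM in 0.5% DMSO for 48 h. ABCB1 mRNA was measured by TaqMan qRT-PCR, normalized to ACTB/GAPDH/POLR2A.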

[13] = read-out: ABC Transporter (ABCC3), ABCC3 (gene 8714); assay: LTEA_HepaRG_ABCC3: Life Technologies and Expression Analysis (LTEA) Assay for ABC Transporter (ABCC3) using HepaRG (AID 2283462)
Procedure, shortened: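 HepaRG cells in serum-free induction medium were exposed for 48 h in duplicate to 8-point half-log concentrations topping at 100 uM in 0.5% DMSO. ABCC3 mRNA was measured by qRT-PCR normalized to ACTB, GAPDH and POLR2A, with bidirectional fitting versus DMSO.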

[14] = read-out: ABC Transporter (ABCB11), ABCB11 (gene 8647); assay: LTEA_HepaRG_ABCB11: Life Technologies and Expression Analysis (LTEA) Assay for ABC Transporter (ABCB11) using HepaRG (AID 2283463)
Procedure, shortened: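 Differentiated human HepaRG cells were exposed for 48 h in serum-free induction medium to eight half-log concentrations up to 100 uM in 0.5% DMSO. ABCB11 mRNA was quantified by qRT-PCR, normalized to ACTB, GAPDH and POLR2A, and fitted bidirectionally versus DMSO.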

[15] = read-out: ABC Transporter (ABCC2), ABCC2 (gene 1244); assay: LTEA_HepaRG_ABCC2: Life Technologies and Expression Analysis (LTEA) Assay for ABC Transporter (ABCC2) using HepaRG (AID 2283464)
Procedure, shortened: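 HepaRG cells were plated 48 h, switched to serum-free induction medium, then exposed in duplicate for 48 h to 8 concentrations (top 100 uM, half-log steps, 0.5% DMSO). ABCC2 mRNA was measured by qRT-PCR normalized to ACTB/GAPDH/POLR2A; bidirectional fitting versus DMSO.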

[16] = read-out: Broad substrate specificity ATP-binding cassette transporter ABCG2 (Homo sapiens) (UniProt Q9UNQ0); assay: LTEA_HepaRG_ABCG2: Life Technologies and Expression Analysis (LTEA) Assay for ABC Transporter (ABCG2) using HepaRG (AID 2283465)
Procedure, shortened: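 Differentiated HepaRG cells in serum-free induction medium were exposed for 48 h, in duplicate, to eight half-log concentrations up to 100 uM in 0.5% DMSO. ABCG2 mRNA was measured by TaqMan qRT-PCR, normalized to ACTB, GAPDH and POLR2A, and fitted bidirectionally versus DMSO.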

[17] = read-out: Cytochrome P450 (CYP1A1), CYP1A1 (gene 1543); assay: LTEA_HepaRG_CYP1A1: Life Technologies and Expression Analysis (LTEA) Assay for Cytochrome P450 (CYP1A1) using HepaRG (AID 2283454)
Procedure, shortened: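 Differentiated HepaRG cells in serum-free induction medium were exposed in duplicate for 48 h to eight half-log concentrations up to 100 uM in 0.5% DMSO. CYP1A1 mRNA was quantified by TaqMan qRT-PCR, normalized to ACTB, GAPDH and POLR2A.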

[18] = read-out: growth arrest and DNA damage 45 (GADD45B), GADD45B (gene 4616); assay: LTEA_HepaRG_GADD45B: Life Technologies and Expression Analysis (LTEA) Assay for growth arrest and DNA damage 45 (GADD45B) using HepaRG (AID 2283461)
Procedure, shortened: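 Differentiated HepaRG cells, plated 48 h then switched to serum-free induction medium, were exposed 48 h in duplicate to eight half-log concentrations from 100 uM in 0.5% DMSO; mRNA quantified by qRT-PCR, normalized to ACTB/GAPDH/POLR2A, bidirectional fit versus DMSO.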

Measured: AC50

Fatty acid synthase (Homo sapiens), sequence (P49327 whole entry, looked up): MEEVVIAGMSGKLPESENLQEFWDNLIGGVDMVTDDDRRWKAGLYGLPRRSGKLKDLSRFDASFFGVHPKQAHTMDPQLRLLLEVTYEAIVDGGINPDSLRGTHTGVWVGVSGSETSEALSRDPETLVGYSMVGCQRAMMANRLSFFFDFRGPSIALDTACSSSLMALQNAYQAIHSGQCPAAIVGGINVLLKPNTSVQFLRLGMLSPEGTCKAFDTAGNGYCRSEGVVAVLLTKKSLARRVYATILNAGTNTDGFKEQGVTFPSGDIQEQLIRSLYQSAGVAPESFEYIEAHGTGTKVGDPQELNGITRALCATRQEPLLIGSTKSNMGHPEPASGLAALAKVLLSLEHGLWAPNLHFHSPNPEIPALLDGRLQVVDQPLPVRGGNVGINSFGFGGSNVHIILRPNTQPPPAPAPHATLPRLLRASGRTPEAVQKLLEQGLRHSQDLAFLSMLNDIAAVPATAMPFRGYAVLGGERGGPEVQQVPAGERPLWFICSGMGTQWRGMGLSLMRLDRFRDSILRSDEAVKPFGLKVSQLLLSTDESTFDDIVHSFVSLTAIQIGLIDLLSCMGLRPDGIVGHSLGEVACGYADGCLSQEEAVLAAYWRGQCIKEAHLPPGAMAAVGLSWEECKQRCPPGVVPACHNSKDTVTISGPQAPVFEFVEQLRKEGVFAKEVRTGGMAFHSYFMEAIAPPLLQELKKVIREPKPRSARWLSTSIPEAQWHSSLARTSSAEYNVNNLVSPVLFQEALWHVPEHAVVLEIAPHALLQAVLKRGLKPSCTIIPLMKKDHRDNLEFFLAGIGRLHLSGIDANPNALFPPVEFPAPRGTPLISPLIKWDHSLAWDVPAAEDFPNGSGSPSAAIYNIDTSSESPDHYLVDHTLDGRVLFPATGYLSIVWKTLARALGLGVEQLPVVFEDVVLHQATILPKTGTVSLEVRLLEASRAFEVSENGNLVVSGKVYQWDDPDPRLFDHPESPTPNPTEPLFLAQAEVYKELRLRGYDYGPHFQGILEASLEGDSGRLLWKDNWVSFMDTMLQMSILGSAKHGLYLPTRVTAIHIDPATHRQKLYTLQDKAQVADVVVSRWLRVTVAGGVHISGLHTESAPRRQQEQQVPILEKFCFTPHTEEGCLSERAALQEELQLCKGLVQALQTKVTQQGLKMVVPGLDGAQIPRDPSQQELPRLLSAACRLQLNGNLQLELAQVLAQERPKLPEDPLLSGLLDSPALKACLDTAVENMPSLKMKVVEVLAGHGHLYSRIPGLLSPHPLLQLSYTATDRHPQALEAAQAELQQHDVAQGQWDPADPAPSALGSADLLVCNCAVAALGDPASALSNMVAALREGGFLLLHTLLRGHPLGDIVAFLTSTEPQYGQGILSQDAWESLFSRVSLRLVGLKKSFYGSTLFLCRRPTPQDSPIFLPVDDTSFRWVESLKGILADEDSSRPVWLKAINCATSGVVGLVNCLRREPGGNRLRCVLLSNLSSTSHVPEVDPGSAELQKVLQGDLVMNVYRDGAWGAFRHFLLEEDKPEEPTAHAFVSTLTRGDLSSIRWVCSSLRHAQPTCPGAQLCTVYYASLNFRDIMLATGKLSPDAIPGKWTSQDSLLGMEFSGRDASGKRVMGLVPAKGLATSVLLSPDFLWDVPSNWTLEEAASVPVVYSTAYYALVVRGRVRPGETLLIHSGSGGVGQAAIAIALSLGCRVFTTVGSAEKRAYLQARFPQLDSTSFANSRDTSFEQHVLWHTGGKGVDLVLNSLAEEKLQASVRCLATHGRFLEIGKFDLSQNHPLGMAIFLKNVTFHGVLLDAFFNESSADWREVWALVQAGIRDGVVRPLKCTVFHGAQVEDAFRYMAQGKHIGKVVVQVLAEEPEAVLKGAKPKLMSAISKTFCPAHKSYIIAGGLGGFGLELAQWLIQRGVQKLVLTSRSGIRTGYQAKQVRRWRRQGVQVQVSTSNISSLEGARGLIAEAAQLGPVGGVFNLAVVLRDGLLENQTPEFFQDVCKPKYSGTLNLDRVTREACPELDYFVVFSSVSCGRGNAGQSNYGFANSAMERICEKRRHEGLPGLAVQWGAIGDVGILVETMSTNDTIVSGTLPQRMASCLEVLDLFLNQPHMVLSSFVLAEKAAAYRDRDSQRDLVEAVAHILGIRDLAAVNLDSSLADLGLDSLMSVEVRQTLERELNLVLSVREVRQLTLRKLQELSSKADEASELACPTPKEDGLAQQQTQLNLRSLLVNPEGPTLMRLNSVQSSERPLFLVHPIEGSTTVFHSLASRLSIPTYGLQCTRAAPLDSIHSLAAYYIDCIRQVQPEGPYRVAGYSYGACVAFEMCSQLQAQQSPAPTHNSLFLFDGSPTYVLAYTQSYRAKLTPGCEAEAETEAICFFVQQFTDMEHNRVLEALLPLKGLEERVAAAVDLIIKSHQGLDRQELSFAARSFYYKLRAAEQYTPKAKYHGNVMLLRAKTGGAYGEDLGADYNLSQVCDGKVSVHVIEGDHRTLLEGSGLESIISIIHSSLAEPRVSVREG
Broad substrate specificity ATP-binding cassette transporter ABCG2 (Homo sapiens), sequence (Q9UNQ0 whole entry, looked up): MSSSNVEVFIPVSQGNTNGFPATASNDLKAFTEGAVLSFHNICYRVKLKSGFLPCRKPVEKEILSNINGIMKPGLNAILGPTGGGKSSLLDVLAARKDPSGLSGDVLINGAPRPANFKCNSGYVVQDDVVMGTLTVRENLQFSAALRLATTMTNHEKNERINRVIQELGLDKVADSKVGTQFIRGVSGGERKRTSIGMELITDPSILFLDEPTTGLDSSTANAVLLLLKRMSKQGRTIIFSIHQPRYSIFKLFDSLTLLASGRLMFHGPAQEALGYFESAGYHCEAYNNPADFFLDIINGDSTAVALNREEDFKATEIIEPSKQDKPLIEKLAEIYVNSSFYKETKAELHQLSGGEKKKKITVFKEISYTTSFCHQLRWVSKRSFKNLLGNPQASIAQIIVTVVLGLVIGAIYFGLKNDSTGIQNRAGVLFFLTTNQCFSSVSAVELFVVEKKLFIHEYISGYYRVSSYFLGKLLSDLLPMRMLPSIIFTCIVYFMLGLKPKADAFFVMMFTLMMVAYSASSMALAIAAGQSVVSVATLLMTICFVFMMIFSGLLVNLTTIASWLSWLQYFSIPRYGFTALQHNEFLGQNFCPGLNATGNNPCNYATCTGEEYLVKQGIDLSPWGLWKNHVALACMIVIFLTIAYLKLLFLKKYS

CC(C)N(C(=O)SCC(Cl)=C(Cl)Cl)C(C)C
inactive: [1] | [2] | [3] | [4] | [5] | [6] | [7] | [8] | [9] | [10] | [11] | [12] | [13] | [14] | [15] | [16]

CCOC(=O)CC(SP(=O)(OC)OC)C(=O)OCC (stereo unspecified)
inactive: [1] | [2] | [3] | [4] | [5] | [6] | [7] | [8] | [9] | [10] | [11] | [12] | [15] | [16]
active: [17] 30.8 µM | [14] 22.7 µM

Cc1ccn2nc(S(=O)(=O)Nc3c(F)cccc3F)nc2n1
inactive: [1] | [2] | [3] | [4] | [5] | [6] | [7] | [17] | [8] | [9] | [10] | [11] | [12] | [14] | [15] | [16]

CCc1cccc(CC)c1N(COC)C(=O)CCl
inactive: [1] | [2] | [3] | [4] | [5] | [6] | [7] | [8] | [9] | [10] | [11] | [12] | [18] | [14] | [15] | [16]

CSC1=N[C@@](C)(c2ccccc2)C(=O)N1Nc1ccccc1
active: [1] 77.8 µM | [2] 66.1 µM | [4] 28.2 µM | [5] 50 µM | [6] 32.7 µM | [7] 30.6 µM | [9] 31.2 µM | [10] 32 µM | [14] 31.4 µM | [15] 83.6 µM | [16] 13.2 µM
inactive: [3] | [8] | [11] | [12]

Cc1cc(C2CC2)nc(Nc2ccccc2)n1
active: [2] 50 µM | [14] 74.6 µM
inactive: [1] | [3] | [4] | [5] | [6] | [7] | [8] | [9] | [10] | [11] | [12] | [18] | [15] | [16]

CN(C)[C@@H]1C(=O)C(C(N)=O)=C(O)[C@@]2(O)C(=O)C3=C(O)c4c(O)cccc4[C@@](C)(O)[C@H]3[C@H](O)[C@@H]12
inactive: [1] | [2] | [3] | [4] | [5] | [6] | [7] | [8] | [9] | [10] | [11] | [12] | [13] | [14] | [15] | [16]
active: [17] 66.4 µM and 18.3 µM

Cc1nn(-c2cc(NS(C)(=O)=O)c(Cl)cc2Cl)c(=O)n1C(F)F
inactive: [1] | [2] | [4] | [5] | [6] | [7] | [8] | [9] | [10] | [11] | [13] | [16]
active: [17] 50 µM | [12] 8.21 µM | [15] 13.6 µM

CCOP(=S)(OCC)SCCSCC
active: [12] 0.0511 µM
inactive: [1] | [2] | [3] | [4] | [5] | [6] | [7] | [8] | [9] | [10] | [11] | [13] | [14] | [15] | [16]

CC(=NC#N)N(C)Cc1ccc(Cl)nc1
inactive: [1] | [2] | [3] | [4] | [5] | [6] | [7] | [8] | [9] | [10] | [11] | [12] | [13] | [14] | [15] | [16]
active: [17] 50 µM

COc1cc(OC)nc(Sc2cccc(Cl)c2C(=O)O)n1
inactive: [1] | [2] | [4] | [5] | [6] | [7] | [17] | [8] | [9] | [10] | [11] | [12] | [18] | [14] | [15] | [16]
